# Assay outcomes deposited in PubChem by National Center for Advancing Translational Sciences (NCATS).
# L3MBTL1 inh = qHTS Assay for the Inhibitors of L3MBTL1; Lethal(3)malignant brain tumor-like protein 1 (Homo sapiens), Q9Y468; AlphaScreen L3MBTL1–H3K9me1 peptide binding; Potency, µM (highest dose often 57.1 µM), inactives show top-dose activity, negative = inhibition, most hits filed as inhibitors; 230,000 compounds, 0.66% hits; AID 485360, 2010; further: on the % scale 0 is the no-effect control and ±100 the full control effect; nearly all actives have a fitted effect of over 60% in size
# Target sequence (Q9Y468 whole entry, looked up): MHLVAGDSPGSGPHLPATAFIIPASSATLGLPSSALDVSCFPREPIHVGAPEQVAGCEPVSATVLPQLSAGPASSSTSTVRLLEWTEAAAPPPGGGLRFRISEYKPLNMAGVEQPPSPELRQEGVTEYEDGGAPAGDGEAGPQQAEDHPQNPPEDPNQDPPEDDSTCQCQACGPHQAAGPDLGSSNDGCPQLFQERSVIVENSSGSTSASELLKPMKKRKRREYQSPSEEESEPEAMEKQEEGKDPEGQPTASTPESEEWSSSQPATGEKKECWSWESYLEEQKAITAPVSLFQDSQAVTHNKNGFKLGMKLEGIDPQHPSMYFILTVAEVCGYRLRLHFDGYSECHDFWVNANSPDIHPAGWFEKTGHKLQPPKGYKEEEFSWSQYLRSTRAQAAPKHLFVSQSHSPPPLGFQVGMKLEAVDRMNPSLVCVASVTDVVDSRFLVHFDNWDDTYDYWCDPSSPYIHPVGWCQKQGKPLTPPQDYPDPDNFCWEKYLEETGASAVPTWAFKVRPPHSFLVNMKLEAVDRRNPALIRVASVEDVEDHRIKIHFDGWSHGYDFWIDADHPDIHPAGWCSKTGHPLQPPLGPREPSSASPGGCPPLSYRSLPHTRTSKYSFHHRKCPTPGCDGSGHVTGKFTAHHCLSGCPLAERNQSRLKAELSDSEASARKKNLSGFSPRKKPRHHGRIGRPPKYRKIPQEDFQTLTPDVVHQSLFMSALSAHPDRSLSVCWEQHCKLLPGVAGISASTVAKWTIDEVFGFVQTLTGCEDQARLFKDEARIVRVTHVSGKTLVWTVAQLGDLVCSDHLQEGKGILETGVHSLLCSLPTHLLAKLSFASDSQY
#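 AlphaScreen assay: L3MBTL1 (50 nM final) was preincubated 30 min at room temperature with biotinylated H3(1-15)K9me1 peptide (75 nM final), then 30 min with library compounds; streptavidin donor and nickel chelate acceptor beads (10 ug/mL final) added, 30 min dark.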
# HP1b binding inh = HTS for Inhibitors of HP1-beta Chromodomain Interactions with Methylated Histone Tails. Chromobox protein homolog 1 (Homo sapiens), P83916. AlphaScreen HP1-beta / biotin-H3K9me3 peptide binding. Potency, µM (highest dose often 114 µM), inactives show at the highest dose activity change, negative = inhibition, hits mostly inhibitors. 390,000 compounds, 0.56% hits; further: nearly all actives have a fitted effect of over 70% in size
#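 AlphaScreen: HP1-beta (50 nM) preformed 30 min with biotin-H3(1-18)K9me3 peptide (50 nM) in PBS pH 7.4, 0.01% Tween-20. Compound added for 30 min at RT, then streptavidin donor/nickel chelate acceptor beads (10 ug/mL) for 30 min.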
# G9a block = qHTS Assay for Inhibitors of Histone Lysine Methyltransferase G9a; Histone-lysine N-methyltransferase EHMT2 (Homo sapiens), Q96KQ7; G9a H3K9 monomethylation, AlphaScreen, 2 h; Potency, µM (titrated, usually from 102 µM), for inactives: at the top dose activity, negative = inhibition, usual class: inhibitors; 350,000 compounds, 8.8% hits; further: on the % scale 0 is the no-effect control and ±100 the full control effect; nearly all actives have a fitted effect of over 75% in size
#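 Chemiluminescent proximity detection of H3K9 monomethylation, read after 10 min bead incubation in the dark. Reaction: 20 nM G9a, 500 nM biotin-H3K9 peptide, 20 uM SAM cofactor, 2 h, room temperature, following 15 min enzyme-compound preincubation.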
# JMJD2A Tudor = qHTS Assay for Inhibitors of JMJD2A-Tudor Domain; AlphaScreen JMJD2A-Tudor / H3K4me3 peptide binding; Lysine-specific demethylase 4A (Homo sapiens), O75164; AID 504339, 2011; Potency, µM (highest dose often 114 µM), without a hit: top-dose activity change, negative = inhibition, usual class: inhibitors; 390,000 compounds, 4.4% hits; further: on the % scale 0 is the no-effect control and ±100 the full control effect; nearly all actives have a fitted effect of over 50% in size
# Sfp inh = qHTS Assay for Inhibitors of Bacillus subtilis Sfp phosphopantetheinyl transferase (PPTase). 310,000 compounds, 3.5% hits. Potency, µM, inactives show largest response in the series, negative = inhibition, hits mostly inhibitors. Biochemical Sfp PPTase activity, qHTS. 4'-phosphopantetheinyl transferase ffp (Bacillus subtilis), Q9F4F7. AID 1490, 2009;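 further: the enzyme is Sfp with the accession as filed and its product quenches rhodamine fluorescence; 0% = enzyme reaction without inhibitor and -100% = no enzyme wells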
#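 Step 1, compound plus 15 nM Sfp-PPTase, 15 min, room temperature. Step 2, add rhodamine-CoA (5 uM) and BHQ-2-YbbR (12.5 uM). Step 3, read 525/598 nm fluorescence at 0 and 30 min.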
# BAZ2B inh = qHTS Assay for Inhibitors of BAZ2B; Bromodomain adjacent to zinc finger domain protein 2B (Homo sapiens), Q9UIF8; AlphaScreen BAZ2B-H3K14Ac peptide displacement; Potency, µM (highest dose often 114 µM), without a hit: at the highest dose activity change, negative = inhibition, hits mostly inhibitors; 360,000 compounds, 4.4% hits; AID 504333, 2011; further: on the % scale 0 is the no-effect control and ±100 the full control effect; nearly all actives have a fitted effect of over 60% in size
#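 Complex of BAZ2B and biotin-H3K14Ac (50 nM apiece) forms over 30 min at RT, then faces library compounds up to 110 uM for another 30 min; AlphaScreen beads added, 20 min dark incubation, luminescence read.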
# * marks the source's active call; other numbers are inactive results; u = inconclusive; x = no result given; ! = not confirmed by another sample; [ ] = another dose, or the depositor's remark. Most compounds without a hit are left out; they make up all but 12% or so of the library. The call rests on the fitted dose curve; in most records, active means well fitted curve in the direction sought with a large enough effect; inconclusive means small, poorly fitted or top-dose-only effect, or another doubt; inactive means no such curve, though single readings can be large; an effect the other way counts as inactive or inconclusive. Potency means the concentration at half of the fitted maximal effect.
SMILES,L3MBTL1 inh,HP1b binding inh,G9a block,JMJD2A Tudor,Sfp inh,BAZ2B inh
Cc1cc2oc(C(=O)N(Cc3ccco3)Cc3ccccc3Cl)c(C)c2cc1C,x,44%,12%[59 µM],-6%,x,3%
O=C(CCl)N1CCCC1c1ccc2c(c1)OCCO2 (stereo not given),x,-18%[57 µM],-31%,u,10%,-37%
C=CCn1c(=S)[nH]c2cc(C(=O)Nc3ccc(F)cc3)ccc2c1=O,x,27%,1%,-13%,1%,-23%
CCn1c(-c2cccc(Cl)c2)n[nH]c1=S,-8%,-4%,6.3µM*,7.1µM*,1%,7%
O=C(CSCc1ccccc1)N=Nc1c(O)[nH]c2ccccc12,-11%,21%,8%,-24%,-4%,1%
C=CCOC(=O)N[C@@H](c1ccccc1)[C@@H](C)[N+](=O)[O-],x,x,x,x,-10%,x
C[C@@H](Oc1ccc(Oc2cnc3ccc(Cl)cc3n2)cc1)C(=O)O,x,x,0%[12.7 µM],x,x,x
COc1cc(CN2CCNC(=O)C2CC(=O)N(C)CCN2CCOCC2)cc(OC)c1 (stereo not given),x,7%,-11%[12.7 µM],-20%,2%,1%
COc1ccc(N=C2NC(=O)/C(=C/c3ccco3)S2)cc1,x,26%,45µM*,-29%,u,40µM*
CCc1ccc(-c2nc(CN3CCCC(C(=O)N4CCN(c5cc(Cl)ccc5C)CC4)C3)c(C)o2)cc1 (stereo not given),x,-20%,8.9µM*,u,x,10µM*
O=Nc1ccc2oc(=O)ccc2c1,x,x,2.2µM*,x,x,x
CC1=C(c2ccc(NN=C(C#N)C#N)cc2)NNC(=O)C1,x,x,u,x,-3%,x
O=C(Nc1ccc(F)cc1F)c1ccc(-n2cnc3cccnc32)cc1,x,2%,-14%[59 µM],-16%,x,-15%
COc1ccc2cc(-c3nc(Cl)c4c5c(sc4n3)CCCC5)c(=O)oc2c1,x,13%,1%[59 µM],-5%,x,11%
Cc1ccc(NC(=O)COC(=O)CN2C(=O)NC3(CCCC3)C2=O)cc1Cl,-1%,27%,10%[2.33 µM],-8%,x,4%
COc1ccc(-n2c(COc3ccc(C)cc3)nnc2SCC(N)=O)cc1,-1%,34%,32µM*,-16%,7%,0%
CC[n+]1c(C)sc2sc3ccccc3c21,x,x,1µM*,x,2.8µM*,25µM*
COc1ccccc1Cc1nc2ccccc2nc1SCC(=O)N(C)c1ccc(F)cc1,x,28%[57 µM],-4%[59 µM],-19%,x,12%
O=[N+]([O-])c1ccc(Sc2ccccn2)nc1,-5%,33%,45µM*,-14%,1%,-11%
C#CCOCCOCCOCCNc1nc(N2CCN(C(=O)CCCCCCCCCCNC(=O)[C@H](CCCCN)n3cc(C[C@@H](C)CC)nn3)CC2)nc(N2CCN(C(=O)CCCCCCCCCCNC(=O)[C@H](CCCCN)n3cc(C[C@@H](C)CC)nn3)CC2)n1,x,71µM*,x,50µM*,x,x
Cc1nc2[nH]c(=O)n(O)c(=O)c2s1,x,8%,x,7.9µM*,x,x
c1coc(C2OCC3(CO2)COC(c2ccco2)OC3)c1 (stereo not given),x,18%,5%,-21%,4%,-2%
CC(C)C(NC(=O)/C(=C/c1ccco1)NC(=O)c1ccc(Br)o1)C(=O)O (stereo not given),x,28%,22µM*,u,u,u
CCN=c1scc(C)n1/N=C/c1ccc(O)c(O)c1O,32µM*,u,5µM*,45µM*,8.9µM*,22µM*
Cc1nn(CC(=O)NC2C(=O)N3C(C(=O)O)=C(CSc4nnnn4C)CSC23)cc1Br (stereo not given),x,49%,40µM*,0%,u,u
SMILES,L3MBTL1 inh,HP1b binding inh,G9a block,JMJD2A Tudor,Sfp inh,BAZ2B inh
CCCOc1ccc(C(=O)NCc2cccnc2)cc1,x,34%,0%[12.7 µM],-2%,6%,-36%
O=C(O)c1cc(-c2cccs2)nn1-c1ccccc1,-10%,28%,45µM*,-4%,28%,-38%
CS(=O)(=O)NCC(c1ccco1)N1CCN(c2ccc(F)cc2)CC1 (stereo not given),-1%,34%,45µM*!,-5%,1%,-18%
Cc1nc2nc(SCC(=O)NCCCN3CCCC3)nn2c(C)c1Cc1ccccc1Cl,x,-11%,79µM*,-35%,3%,-13%
CSc1ccc(C2Nc3cccc4cccc(c34)N2)cc1,-2%[2.29 µM],18µM*,23%[0.501 µM],18µM*,-22%,50µM*
Cc1nc(-c2cccc(S(=O)(=O)N3CC(C)OC(C)C3)c2)cs1 (stereo not given),-4%,42%,4%,11%,14%,-4%
COCCNC(=S)N(CCc1c(C)[nH]c2ccccc12)Cc1ccco1,-18%,4%,50µM*,-30%,17%,u
O=C(CCc1ccccc1)NCc1ccccc1,x,24%,9%,-13%,17%,5%
Cc1nnc(SCC(=O)Nc2sccc2C#N)s1,x,41%,2%,u,-2%,u
CSc1ccc(/C=N/N2CCN(Cc3ccccc3)CC2)cc1,-13%,45µM*,x,45µM*,-3%,13µM*
Cc1ccc(-n2nc(-c3ccco3)cc2C(=O)O)cc1,x,5%,u,-2%[11.4 µM],22µM*,79µM*
O=S(=O)(c1ccccc1F)N(Cc1ccco1)Cc1nnc(-c2ccccc2Br)o1,-2%,20%,79µM*,-16%,-6%,7%
COc1cccc(/C=C2\SC(=S)N(CC3CCCO3)C2=O)c1 (stereo not given),-28%,-52%,28µM*,u,-7%,8.9µM*
Cc1cccc(NC(=O)C2C(C(=O)O)C3C=CC2C32CC2)c1C (stereo not given),-9%,11%,-13%[59 µM],-16%,u,0%
CCOc1ccc(NC(=S)C(C#N)=C2N(C)c3ccccc3N2C)cc1,x,24%,32µM*,0%,-16%,-31%
COc1ccc(N2CCN(C(=O)c3cn(C)c4ccc(S(=O)(=O)N(C)C5CCCCC5)cc4c3=O)CC2)cc1,x,15%,u,-15%,x,x
CC(CNC(=O)c1cc2cc(S(=O)(=O)N3CCCCC3)ccc2n1C)c1ccccc1 (stereo not given),x,15%[57 µM],2%[59 µM],-21%,x,1%
